This passage reports Potency and outcome results from PubChem BioAssay (NCATS).

Records with an inconclusive call do not appear. Activity calls are given as the source filed them. Unless noted, the call rests on the fitted dose curve; in most records, active means well fitted curve in the direction sought with a large enough effect; inconclusive means small, poorly fitted or top-dose-only effect, or another doubt; inactive means no such curve, though single readings can be large; an effect the other way counts as inactive or inconclusive.

For assay [1], the target named is N-terminal Xaa-Pro-Lys N-methyltransferase 1 (Homo sapiens) (UniProt Q9BV86). As to the kind of experiment: Confirmatory qHTS for Inhibitors of N-terminal methyltransferase 1 (NTMT1): MTaseGlo Assay (AID 1645874). Further: nearly all actives have a fitted effect of over 65% in size. Further: potency means the concentration at half of the fitted maximal effect. The essentials:
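MTase-Glo luminescence measured SAH formed by 125 nM NTMT1 from 100 uM SAM and 1 uM SPKRIA peptide over 30 min at room temperature, following 15 min compound preincubation. Percent inhibition against no-enzyme and DMSO controls gave 4-parameter Hill fits.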
For orientation: In qHTS, concentration-response curves come from the screen itself.

For assay [2], the target named is Cytochrome P450 2C9 (Homo sapiens) (UniProt P11712). As to the kind of experiment: Cytochrome P450 family 2 subfamily C member 9 (CYP2C9) small molecule antagonists: luciferase biochemical (cell-free) qHTS assay (AID 1645842; active means well fitted curve in the direction sought with a large enough effect in the repeat runs; an effect the other way counts as inactive or inconclusive; further: potency means the concentration at half of the fitted maximal effect; nearly all actives have a fitted effect of over 55% in size). The essentials: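 P450-Glo CYP2C9 system: proluciferin substrate with enzyme in mix containing 0.4% BSA, 10 min at room temperature, then NADPH regeneration solution added and incubated 1 h at 37C. Detection reagent stopped reaction; luminescence read after 20 min as RLU.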

Assay [3] has as its target Rap guanine nucleotide exchange factor 3 (Homo sapiens) (UniProt O95398). As to the kind of experiment: Confirmatory qHTS for antagonist of cAMP-regulated guanine nucleotide exchange factor 3 (EPAC1) (AID 1645880). Further: potency means the concentration at half of the fitted maximal effect; nearly all actives have a fitted effect of over 55% in size. The essentials:
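Released BODIPY-GDP fluoresces less than Rap1-bound BODIPY-GDP; the signal is followed at 480/540 nm at 5-min intervals over 30 min, after 5 min at room temperature. Reactions contain 100 nM EPAC1, 250 nM RAP1B-BODIPY-GDP and 50 uM GDP; results are normalized to ATA and DMSO.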

Assay [4] shares this target. As to the kind of experiment: Confirmatory qHTS for agonist of cAMP-regulated guanine nucleotide exchange factor 3 (EPAC1) (AID 1645881).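 Further: EPAC1 catalysed release of BODIPY-GDP from Rap1B seen as fluorescence loss; nearly all actives have a fitted effect of over 75% in size.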
The target of assay [5] is Rap guanine nucleotide exchange factor 4 (Homo sapiens) (UniProt Q8WZA2). As to the kind of experiment: Confirmatory qHTS for agonist of cAMP-regulated guanine nucleotide exchange factor 4 (EPAC2) (AID 1645884).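 Further: nucleotide exchange releases bodipy-GDP from Rap1 and this lowers its fluorescence; nearly all actives have a fitted effect of over 65% in size.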
The target is the same in assay [6]. As to the kind of experiment: Confirmatory qHTS for antagonist of cAMP-regulated guanine nucleotide exchange factor 4 (EPAC2) (AID 1645885). Further: nearly all actives have a fitted effect of over 25% in size.
Assay [7] deals with Rap guanine nucleotide exchange factor 3 (Homo sapiens) (UniProt O95398). As to the kind of experiment: Counterscreen qHTS for antagonist of cAMP-regulated guanine nucleotide exchange factor 3 (EPAC1) (AID 1645888). The essentials: (§1)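 Rap1B-BODIPY-GDP 250 nM + GDP 50 uM; cpds 7-pt, final 9.74 nM–152 uM (activator mode) or from 7.32 nM upwards (inhibitor mode); RT; FI 480/540 nm at 5 and 30 min, then ± cAMP, reread.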
Background: The purpose of a counterscreen is to sort out artefacts and off-target activity.

Assay [8] shares this target. As to the kind of experiment: Counterscreen qHTS for agonist of cAMP-regulated guanine nucleotide exchange factor 3 (EPAC1) (AID 1645889). Further: nearly all actives have a fitted effect of over 40% in size. The essentials:
as §1

N-terminal Xaa-Pro-Lys N-methyltransferase 1 (Homo sapiens), sequence (Q9BV86 whole entry, looked up): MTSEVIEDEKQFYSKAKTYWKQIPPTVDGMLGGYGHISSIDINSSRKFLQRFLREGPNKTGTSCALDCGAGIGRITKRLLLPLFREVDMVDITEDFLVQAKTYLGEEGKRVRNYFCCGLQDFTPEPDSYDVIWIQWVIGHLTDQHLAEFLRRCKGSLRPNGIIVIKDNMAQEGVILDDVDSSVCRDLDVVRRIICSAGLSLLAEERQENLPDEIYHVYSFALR
Rap guanine nucleotide exchange factor 3 (Homo sapiens), sequence (O95398 whole entry, looked up): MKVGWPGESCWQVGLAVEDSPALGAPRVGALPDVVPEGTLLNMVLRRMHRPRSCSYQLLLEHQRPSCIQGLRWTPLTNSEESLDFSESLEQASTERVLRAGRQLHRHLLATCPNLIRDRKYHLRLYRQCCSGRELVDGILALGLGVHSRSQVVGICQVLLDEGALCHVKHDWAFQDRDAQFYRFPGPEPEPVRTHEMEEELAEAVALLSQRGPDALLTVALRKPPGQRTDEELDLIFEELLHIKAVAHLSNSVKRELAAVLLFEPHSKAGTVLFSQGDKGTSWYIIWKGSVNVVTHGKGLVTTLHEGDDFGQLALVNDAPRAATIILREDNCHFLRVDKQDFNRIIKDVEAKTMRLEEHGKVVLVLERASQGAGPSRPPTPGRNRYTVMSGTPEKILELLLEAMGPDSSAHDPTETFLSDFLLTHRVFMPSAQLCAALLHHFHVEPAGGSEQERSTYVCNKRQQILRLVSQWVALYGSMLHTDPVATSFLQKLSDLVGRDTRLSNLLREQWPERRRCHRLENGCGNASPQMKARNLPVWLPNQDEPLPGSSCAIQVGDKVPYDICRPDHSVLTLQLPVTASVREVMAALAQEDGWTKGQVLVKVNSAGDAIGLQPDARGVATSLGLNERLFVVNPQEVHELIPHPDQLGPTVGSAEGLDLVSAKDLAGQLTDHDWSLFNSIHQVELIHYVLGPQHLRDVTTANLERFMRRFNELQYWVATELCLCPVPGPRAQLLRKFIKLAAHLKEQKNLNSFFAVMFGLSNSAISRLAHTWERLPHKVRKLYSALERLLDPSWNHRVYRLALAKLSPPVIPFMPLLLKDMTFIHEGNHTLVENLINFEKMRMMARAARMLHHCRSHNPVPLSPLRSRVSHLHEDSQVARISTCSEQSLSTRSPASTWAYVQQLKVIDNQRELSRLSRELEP
Rap guanine nucleotide exchange factor 4 (Homo sapiens), sequence (Q8WZA2 whole entry, looked up): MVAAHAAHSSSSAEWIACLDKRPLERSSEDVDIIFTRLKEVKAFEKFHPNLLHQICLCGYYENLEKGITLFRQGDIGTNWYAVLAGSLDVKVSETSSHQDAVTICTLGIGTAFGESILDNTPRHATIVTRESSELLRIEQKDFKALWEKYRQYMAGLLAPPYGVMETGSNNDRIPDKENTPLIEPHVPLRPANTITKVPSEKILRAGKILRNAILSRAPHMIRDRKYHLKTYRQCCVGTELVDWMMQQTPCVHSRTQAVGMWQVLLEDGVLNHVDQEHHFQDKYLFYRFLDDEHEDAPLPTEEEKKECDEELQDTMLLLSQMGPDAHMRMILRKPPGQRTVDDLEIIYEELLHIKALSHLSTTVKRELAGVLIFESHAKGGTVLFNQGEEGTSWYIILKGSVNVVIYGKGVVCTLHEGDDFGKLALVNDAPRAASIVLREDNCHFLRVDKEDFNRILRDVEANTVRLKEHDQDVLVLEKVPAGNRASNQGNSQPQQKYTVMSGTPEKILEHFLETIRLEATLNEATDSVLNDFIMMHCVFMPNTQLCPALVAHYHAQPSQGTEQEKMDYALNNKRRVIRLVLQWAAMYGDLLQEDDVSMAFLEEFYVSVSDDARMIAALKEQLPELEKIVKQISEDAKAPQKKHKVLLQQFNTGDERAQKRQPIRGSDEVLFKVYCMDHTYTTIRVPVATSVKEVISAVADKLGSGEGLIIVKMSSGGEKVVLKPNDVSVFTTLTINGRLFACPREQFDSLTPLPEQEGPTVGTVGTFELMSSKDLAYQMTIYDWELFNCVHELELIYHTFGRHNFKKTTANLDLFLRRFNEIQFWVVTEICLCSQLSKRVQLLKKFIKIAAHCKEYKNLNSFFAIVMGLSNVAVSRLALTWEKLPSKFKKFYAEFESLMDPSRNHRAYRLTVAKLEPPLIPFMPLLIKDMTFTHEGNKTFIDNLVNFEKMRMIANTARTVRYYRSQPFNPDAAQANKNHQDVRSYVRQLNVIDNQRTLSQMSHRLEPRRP
Cytochrome P450 2C9 (Homo sapiens), sequence (P11712 whole entry, looked up): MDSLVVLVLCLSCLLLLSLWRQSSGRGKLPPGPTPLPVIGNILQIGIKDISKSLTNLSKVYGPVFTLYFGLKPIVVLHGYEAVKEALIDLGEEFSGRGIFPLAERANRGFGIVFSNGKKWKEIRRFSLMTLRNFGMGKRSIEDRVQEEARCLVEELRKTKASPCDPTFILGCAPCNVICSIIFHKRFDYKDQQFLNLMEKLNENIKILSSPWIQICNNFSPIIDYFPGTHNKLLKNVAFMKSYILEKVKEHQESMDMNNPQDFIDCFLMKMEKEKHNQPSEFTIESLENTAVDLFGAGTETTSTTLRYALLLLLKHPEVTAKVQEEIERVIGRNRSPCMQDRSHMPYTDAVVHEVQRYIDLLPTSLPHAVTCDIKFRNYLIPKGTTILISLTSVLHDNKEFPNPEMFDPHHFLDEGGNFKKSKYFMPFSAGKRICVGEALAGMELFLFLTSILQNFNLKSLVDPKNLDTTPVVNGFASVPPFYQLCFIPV

As to `COCCCNC(=O)CSc1c2c(nc3ccc(Cl)cc13)CCCC2`, in assay [1], the Potency result was “inactive”.

For `Cc1ccc(NC(=O)CSc2nc3ccccc3c3nc(CCn4cncc4C)nn23)cc1F`, in assay [2], the Potency was 536 nM (active).

In the case of `O=c1c2cc3c(cc2nc2sc(Nc4ccccc4)nn12)OCO3`, the Potency result in assay [1] was “inactive”.

`COc1ccccc1NC(=O)CSc1nc(-c2ccc(C(C)(C)C)cc2)c(C#N)c(=O)[nH]1`: the Potency in assay [2] is 756 nM (active); in assay [3], 67.5 µM (active). Besides, the Potency result in assay [4], in assay [5], in assay [7] and in assay [8] was “inactive” throughout. Besides, the outcome in assay [6] was “inactive [at 12.7 µM]”.

Turning to `Oc1cccc(Nc2cc(-c3ccccc3)ncn2)c1`, in assay [1], the Potency is 39.8 µM (active).

As to `COc1cc2c(NC3CCN(C(C)C)CC3)nc(N3CCCN(c4ccccc4)CC3)nc2cc1OCCCN1CCCC1`, the Potency in assay [1] is 55.5 µM (active).
